# Laboratory results taken from PubChem BioAssay (EPA / NIEHS).
# Calls of active or inactive are those of the source. Rule for the calls: active = hit-call score of the fitted dose curve at least 0.9, where 1 is the maximum; inactive = score below 0.9.
# How the values were obtained:
# [1] = ATG_CRE_CIS: Attagene CIS-FACTORIAL HepG2 Assay for human cAMP Responsive Element (CRE) binding protein 3 (AID 2282926); settings: HepG2 CRE cis-reporter, Attagene multiplexed mRNA; actives raise or lower the signal
# Method in brief: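 We dosed HepG2 cells bearing multiple cis-promoter reporter units for 24 h and measured reporter mRNA by RT-PCR with capillary electrophoresis detection. Bidirectional concentration-response fitting used DMSO as negative control.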
# [2] = biological target: CCAAT/enhancer-binding protein beta (Homo sapiens) (UniProt P17676); experiment: ATG_C_EBP_CIS: Attagene CIS-FACTORIAL HepG2 Assay for human CCAAT/Enhancer Binding Protein (C/EBP) beta (AID 2282927); settings: HepG2 Attagene cis-factorial transcription factor reporter; actives raise or lower the signal
# Method in brief: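 Endogenous C/EBPb-driven reporter transcripts measured in transfected human HepG2 cells at 24 h via RT-PCR and capillary electrophoresis of labelled fragments. Activity fitted in both directions relative to DMSO baseline.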
# [3] = ATG_CMV_CIS: Attagene CIS-FACTORIAL HepG2 Assay for human CMV (Internal Marker) (AID 2282928); settings: HepG2 CMV promoter reporter, transcription factor profiling; actives raise or lower the signal;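 note: endpoint acts as a background internal control marker rather than a target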
# Method in brief: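 CMV internal-marker background readout in transiently transfected HepG2 cells bearing cis-regulated reporter units. Reporter mRNA is measured 24 h after dosing by RT-PCR and capillary electrophoresis, with bidirectional fitting against DMSO.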
# [4] = ATG_DR4_LXR_CIS: Attagene CIS-FACTORIAL HepG2 Assay for human Liver X Receptor (LXR), DR4 submotif (AID 2282929); settings: HepG2 Attagene DR4 cis-reporter, mRNA transcription; actives raise or lower the signal
# Method in brief: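 HepG2 cells transiently transfected with cis-promoter-driven multiplexed reporter units (DR4 element) were dosed for 24 h. Reporter mRNA was quantified by RT-PCR, fluorescent primer extension, HpaI digestion and capillary electrophoresis; bidirectional fitting versus DMSO baseline.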
# [5] = biological target: Aryl hydrocarbon receptor (Homo sapiens) (UniProt P35869); experiment: ATG_Ahr_CIS: Attagene CIS-FACTORIAL HepG2 Assay for human Aryl Hydrocarbon Receptor (Ahr) (AID 2282930); settings: HepG2 AhR cis-factorial reporter transcription; actives raise or lower the signal
# Method in brief: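 Reporter mRNA levels, quantified by RT-PCR and fluorescent capillary electrophoresis, reflect endogenous AhR transcriptional activity in HepG2 cells carrying transfected cis-promoter reporter constructs. Readout at 24 h post-dose; gain or loss fitted against DMSO baseline.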
# [6] = ATG_AP_1_CIS: Attagene CIS-FACTORIAL HepG2 Assay for human Activator Protein 1 (AP-1) (AID 2282931); settings: HepG2 Attagene cis-factorial AP-1 reporter mRNA; actives raise or lower the signal
# Method in brief: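 HepG2 cells transiently transfected with cis-element-driven multiplex reporter units; 24 h compound exposure. Reporter mRNA quantified by RT-PCR, FAM-labelled fragments resolved by capillary electrophoresis; bidirectional fit versus DMSO baseline.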
# [7] = ATG_AP_2_CIS: Attagene CIS-FACTORIAL HepG2 Assay for human Activator Protein 2 (AP-2) (AID 2282932); settings: HepG2 AP-2 cis-reporter, Attagene transcription factor profiling; actives raise or lower the signal
# Method in brief: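 HepG2, transient MRTU transfection, cis-regulated reporters; 24 h compound exposure; RNA isolated, RT-PCR, 6-FAM labelling, HpaI digest, CE fluorescence. DMSO = negative control/baseline, bidirectional fit.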
# [8] = ATG_BRE_CIS: Attagene CIS-FACTORIAL HepG2 Assay for human Bone Morphogenetic Protein (BMP) Response Element (BRE) (AID 2282933); settings: HepG2 BMP response element reporter, Attagene transcription factor profiling; actives raise or lower the signal
# Method in brief: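 HepG2 cells transiently transfected with multiplexed cis-element reporter units were dosed with chemical for 24 h. Reporter mRNA was measured by RT-PCR with fluorescent labelling, HpaI digestion and capillary electrophoresis; bidirectional fitting relative to DMSO.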
# [9] = biological target: Transcription factor E2F1 (Homo sapiens) (UniProt Q01094); experiment: ATG_E2F_CIS: Attagene CIS-FACTORIAL HepG2 Assay for human E2F Transcription Factor 1 (AID 2282935); settings: HepG2 Attagene cis-reporter, E2F reporter RNA transcripts; actives raise or lower the signal
# Method in brief: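 Cis-element reporter mRNA induction in transiently transfected HepG2, 24 h exposure. Activity fitted in both directions relative to DMSO negative control.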
# [10] = ATG_E_Box_CIS: Attagene CIS-FACTORIAL HepG2 Assay for human Enhancer Box (E-box) (AID 2282936); settings: HepG2 E-box cis-reporter transcription, actives raise or lower the signal
# Method in brief: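 Cells: HepG2 (human liver), transient MRTU transfection. Exposure 24 h. RNA → oligo(dT) RT → PCR → 6-FAM label → HpaI → CE. Activity fitted both directions relative to DMSO.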
# [11] = ATG_M_61_CIS: Attagene CIS-FACTORIAL HepG2 Assay for M61 Transcription Factor (Internal Marker) (AID 2282937); settings: HepG2 Attagene CIS-FACTORIAL M61 internal marker reporter; actives raise or lower the signal
# Method in brief: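 HepG2 cells transiently transfected with cis-element-driven multiple reporter transcription units, dosed for 24 h. Reporter mRNA measured by RT-PCR, 6-FAM primer-extension labelling, HpaI digestion and capillary electrophoresis; bidirectional fit versus DMSO baseline.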
# [12] = ATG_EGR_CIS: Attagene CIS-FACTORIAL HepG2 Assay for human Early Growth Response 1 (EGR1) (AID 2282938); settings: HepG2 Attagene CIS-FACTORIAL EGR reporter mRNA; actives raise or lower the signal
# Method in brief: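 HepG2 cells transiently transfected with cis-promoter-driven multiplexed reporter transcription units; reporter mRNA measured 24 h after compound dosing by RT-PCR, 6-FAM primer extension, HpaI digestion and capillary electrophoresis. Bidirectional fit versus DMSO baseline.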
# [13] = ATG_M_19_CIS: Attagene CIS-FACTORIAL HepG2 Assay for M19 Transcription Factor (Internal Marker) (AID 2282939); settings: HepG2 Attagene CIS-FACTORIAL M19 internal marker reporter; actives raise or lower the signal
# Method in brief: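 HepG2 cells transiently transfected with cis-regulated multiple reporter transcription units were dosed for 24 h; reporter mRNA was quantified by RT-PCR, 6-FAM primer-extension labelling, HpaI digestion and capillary electrophoresis, with bidirectional fitting against DMSO baseline.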
# [14] = ATG_ERE_CIS: Attagene CIS-FACTORIAL HepG2 Assay for Estrogen Response Element (ERE) (AID 2282940); settings: HepG2 ERE cis-reporter, Attagene RNA transcript; actives raise or lower the signal
# Method in brief: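 HepG2 cells transiently transfected with cis-promoter-driven multiplexed reporter transcription units report endogenous TF activity. After 24 h compound exposure, reporter mRNA is quantified by RT-PCR with capillary electrophoresis fluorescence; bidirectional fitting versus DMSO baseline.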
# [15] = ATG_Ets_CIS: Attagene CIS-FACTORIAL HepG2 Assay for human Erythroblast Transformation Specific (ETS) (AID 2282941); settings: HepG2 ETS cis-reporter transcription, actives raise or lower the signal
# Method in brief: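 HepG2 cells transfected with multiple cis-regulated reporter units measuring endogenous ETS-driven transcription, 24 h after dosing. Reporter mRNA quantified by RT-PCR with capillary electrophoresis; bidirectional fit relative to DMSO.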
# [16] = biological target: Hepatocyte nuclear factor 3-beta (Homo sapiens) (UniProt Q9Y261); experiment: ATG_FoxA2_CIS: Attagene CIS-FACTORIAL HepG2 Assay for human Forkhead box A2 (FOXA2) (AID 2282942); settings: HepG2 cis-reporter transcription factor activity, 24 h; actives raise or lower the signal
# Method in brief: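 HepG2 cells transiently transfected with multiple cis-regulated reporter transcription units, dosed for 24 h. Reporter mRNA measured by RT-PCR, 6-FAM labelling, HpaI digestion and capillary electrophoresis; bidirectional fitting against DMSO baseline.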
# [17] = ATG_FoxO_CIS: Attagene CIS-FACTORIAL HepG2 Assay for human Forkhead box O (FoxO) (AID 2282943); settings: HepG2 Attagene cis-reporter, FoxO element, mRNA; actives raise or lower the signal
# Method in brief: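 Endogenous transcription factor activity read from multiplexed cis-promoter reporter transcripts in transiently transfected HepG2, 24 h after dosing. Reporter RNA measured via RT-PCR plus capillary electrophoresis of FAM-labeled products; gain or loss relative to DMSO.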
# [18] = ATG_GLI_CIS: Attagene CIS-FACTORIAL HepG2 Assay for human Zinc Finger Protein GLI1 (AID 2282945); settings: HepG2, Attagene cis-factorial reporter mRNA, GLI element; actives raise or lower the signal
# Method in brief: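 Bidirectional curve fits relative to DMSO, using reporter mRNA levels from RT-PCR plus capillary electrophoresis. Cells were HepG2 transiently carrying cis-regulated reporter constructs, harvested 24 h after dosing.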
# [19] = ATG_GATA_CIS: Attagene CIS-FACTORIAL HepG2 Assay for human GATA Binding Protein (AID 2282944); settings: HepG2 GATA cis-element reporter, Attagene multiplex mRNA; actives raise or lower the signal
# Method in brief: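 HepG2 cells transiently transfected with multiplexed cis-element reporter units reflecting endogenous transcription factor activity; reporter mRNA measured after 24 h dosing by RT-PCR, 6-FAM labeling, HpaI digestion and capillary electrophoresis. Bidirectional fitting versus DMSO baseline.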
# Sequence of Aryl hydrocarbon receptor (Homo sapiens) (P35869 whole entry, looked up): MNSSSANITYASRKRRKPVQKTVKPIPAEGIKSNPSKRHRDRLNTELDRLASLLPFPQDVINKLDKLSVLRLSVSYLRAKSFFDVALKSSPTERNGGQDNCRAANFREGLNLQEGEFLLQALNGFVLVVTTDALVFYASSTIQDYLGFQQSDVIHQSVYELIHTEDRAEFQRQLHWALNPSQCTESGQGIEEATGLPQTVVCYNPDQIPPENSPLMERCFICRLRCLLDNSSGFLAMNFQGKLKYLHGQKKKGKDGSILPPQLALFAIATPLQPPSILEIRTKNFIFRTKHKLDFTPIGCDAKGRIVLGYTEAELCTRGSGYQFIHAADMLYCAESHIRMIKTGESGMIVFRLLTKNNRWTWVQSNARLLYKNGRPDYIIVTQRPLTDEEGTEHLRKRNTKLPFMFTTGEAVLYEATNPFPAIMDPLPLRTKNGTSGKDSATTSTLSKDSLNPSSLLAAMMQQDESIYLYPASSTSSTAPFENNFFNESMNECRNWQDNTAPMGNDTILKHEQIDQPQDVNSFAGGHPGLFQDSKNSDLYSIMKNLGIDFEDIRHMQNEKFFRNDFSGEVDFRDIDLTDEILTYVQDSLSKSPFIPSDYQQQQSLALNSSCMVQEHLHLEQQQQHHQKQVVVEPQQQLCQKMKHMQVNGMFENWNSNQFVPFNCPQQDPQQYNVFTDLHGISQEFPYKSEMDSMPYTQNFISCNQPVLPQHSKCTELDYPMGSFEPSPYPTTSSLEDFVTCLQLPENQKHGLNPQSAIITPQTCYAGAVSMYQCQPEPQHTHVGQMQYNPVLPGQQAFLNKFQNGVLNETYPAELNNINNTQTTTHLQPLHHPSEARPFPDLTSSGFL
# Sequence of Transcription factor E2F1 (Homo sapiens) (Q01094 whole entry, looked up): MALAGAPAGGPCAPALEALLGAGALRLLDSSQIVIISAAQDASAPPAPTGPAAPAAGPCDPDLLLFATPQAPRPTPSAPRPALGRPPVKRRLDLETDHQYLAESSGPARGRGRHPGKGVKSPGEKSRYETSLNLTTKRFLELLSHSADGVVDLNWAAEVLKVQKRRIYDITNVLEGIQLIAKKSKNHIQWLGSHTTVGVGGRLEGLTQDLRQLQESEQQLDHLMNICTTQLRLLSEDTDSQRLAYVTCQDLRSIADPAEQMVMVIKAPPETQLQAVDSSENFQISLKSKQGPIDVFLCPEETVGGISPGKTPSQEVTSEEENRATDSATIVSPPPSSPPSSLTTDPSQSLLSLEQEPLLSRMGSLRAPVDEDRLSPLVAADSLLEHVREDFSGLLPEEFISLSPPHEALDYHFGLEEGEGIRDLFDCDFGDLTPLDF
# Sequence of CCAAT/enhancer-binding protein beta (Homo sapiens) (P17676 whole entry, looked up, the tested form may be a part): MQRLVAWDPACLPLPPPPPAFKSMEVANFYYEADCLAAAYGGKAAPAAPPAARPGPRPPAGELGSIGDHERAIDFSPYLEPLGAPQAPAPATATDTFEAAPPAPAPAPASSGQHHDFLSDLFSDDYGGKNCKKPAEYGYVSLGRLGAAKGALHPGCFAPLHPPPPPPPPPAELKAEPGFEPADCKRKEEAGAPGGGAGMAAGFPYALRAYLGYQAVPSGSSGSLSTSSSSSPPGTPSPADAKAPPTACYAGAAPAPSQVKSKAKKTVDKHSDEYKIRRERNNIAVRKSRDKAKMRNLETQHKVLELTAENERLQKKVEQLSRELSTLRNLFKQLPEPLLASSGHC
# Sequence of Hepatocyte nuclear factor 3-beta (Homo sapiens) (Q9Y261 whole entry, looked up): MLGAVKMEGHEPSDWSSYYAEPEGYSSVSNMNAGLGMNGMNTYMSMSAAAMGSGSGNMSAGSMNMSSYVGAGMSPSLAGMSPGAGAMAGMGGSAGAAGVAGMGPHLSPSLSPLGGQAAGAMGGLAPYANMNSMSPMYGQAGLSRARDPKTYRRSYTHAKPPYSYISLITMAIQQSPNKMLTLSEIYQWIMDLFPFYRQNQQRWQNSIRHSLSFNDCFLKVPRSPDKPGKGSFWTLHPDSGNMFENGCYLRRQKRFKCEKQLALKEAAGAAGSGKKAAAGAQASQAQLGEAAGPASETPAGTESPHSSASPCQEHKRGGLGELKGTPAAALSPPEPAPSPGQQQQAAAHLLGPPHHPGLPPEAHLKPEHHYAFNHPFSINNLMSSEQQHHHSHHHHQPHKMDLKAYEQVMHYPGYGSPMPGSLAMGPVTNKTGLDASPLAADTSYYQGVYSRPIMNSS
compound,measurement,setting,value
COc1ccc(Nc2ccccc2)c(C)c1,outcome,[1],inactive
same,outcome,[2],inactive
same,AC50,[3],100 µM (active)
same,AC50,[4],46 µM (active)
same,outcome,[5],inactive
same,AC50,[6],139 µM (active)
same,outcome,[7],inactive
same,AC50,[8],149 µM (active)
same,outcome,[9],inactive
same,outcome,[10],inactive
same,outcome,[11],inactive
same,outcome,[12],inactive
same,outcome,[13],inactive
same,AC50,[14],19.6 µM (active)
same,outcome,[15],inactive
same,outcome,[16],inactive
same,outcome,[17],inactive
same,outcome,[18],inactive
NC(=O)Nc1ccc(Cl)cc1,outcome,[1],inactive
same,outcome,[2],inactive
same,outcome,[3],inactive
same,outcome,[4],inactive
same,outcome,[5],inactive
same,outcome,[6],inactive
same,outcome,[7],inactive
same,outcome,[8],inactive
same,outcome,[9],inactive
same,outcome,[10],inactive
same,outcome,[11],inactive
same,outcome,[12],inactive
same,outcome,[13],inactive
same,outcome,[14],inactive
same,outcome,[15],inactive
same,outcome,[16],inactive
same,outcome,[17],inactive
same,outcome,[19],inactive
same,outcome,[18],inactive
Clc1cccc(Cl)n1,outcome,[1],inactive
same,outcome,[2],inactive
same,outcome,[3],inactive
same,outcome,[4],inactive
same,outcome,[5],inactive
same,outcome,[6],inactive
same,outcome,[7],inactive
same,outcome,[8],inactive
same,outcome,[9],inactive
same,outcome,[10],inactive
same,outcome,[11],inactive
same,outcome,[12],inactive
same,outcome,[13],inactive
same,outcome,[14],inactive
same,outcome,[15],inactive
same,outcome,[16],inactive
same,outcome,[17],inactive
same,outcome,[19],inactive
same,outcome,[18],inactive
ClCCCl,outcome,[1],inactive
same,outcome,[2],inactive
same,outcome,[3],inactive
same,outcome,[4],inactive
same,outcome,[5],inactive
same,outcome,[6],inactive
same,outcome,[7],inactive
same,outcome,[8],inactive
same,outcome,[9],inactive
same,outcome,[10],inactive
same,outcome,[11],inactive
same,outcome,[12],inactive
same,outcome,[13],inactive
same,outcome,[14],inactive
same,outcome,[15],inactive
same,outcome,[16],inactive
same,outcome,[17],inactive
same,outcome,[19],inactive
same,outcome,[18],inactive
C=C(C)C(=O)O,outcome,[1],inactive
same,outcome,[2],inactive
same,outcome,[3],inactive
same,outcome,[4],inactive
same,outcome,[5],inactive
same,outcome,[6],inactive
same,outcome,[7],inactive
same,outcome,[8],inactive
same,outcome,[9],inactive
same,outcome,[10],inactive
same,outcome,[11],inactive
same,outcome,[12],inactive
same,outcome,[13],inactive
same,outcome,[14],inactive
same,outcome,[15],inactive
same,outcome,[16],inactive
same,outcome,[17],inactive
same,outcome,[19],inactive
same,outcome,[18],inactive
Nc1cccc(S(=O)(=O)c2cccc(N)c2)c1,outcome,[1],inactive
same,outcome,[2],inactive
same,outcome,[3],inactive
same,outcome,[4],inactive
same,outcome,[5],inactive
same,outcome,[6],inactive
same,outcome,[7],inactive
same,outcome,[8],inactive
same,outcome,[9],inactive
same,outcome,[10],inactive
same,outcome,[11],inactive
same,outcome,[12],inactive
same,outcome,[13],inactive
same,outcome,[14],inactive
same,outcome,[15],inactive
same,outcome,[16],inactive
same,outcome,[19],inactive
same,outcome,[18],inactive
COC(=O)c1ccc(C)cc1,outcome,[1],inactive
same,outcome,[2],inactive
same,outcome,[3],inactive
same,outcome,[4],inactive
same,outcome,[5],inactive
same,outcome,[6],inactive
same,outcome,[7],inactive
same,outcome,[8],inactive
same,outcome,[9],inactive
same,outcome,[10],inactive
same,outcome,[11],inactive
same,outcome,[12],inactive
same,outcome,[13],inactive
same,outcome,[14],inactive
same,outcome,[15],inactive
same,outcome,[16],inactive
same,outcome,[17],inactive
same,outcome,[18],inactive
